Assay results from PubChem BioAssay.
Active and inactive are the calls of the source.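 The calls were made as follows, unless noted: active = fluorescence slope after compound addition differing from the mean of all screened samples at 99.7% confidence, in either direction; inactive = the rest.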

Tests used:
[1] = inhibitors of TNFa-induced NFkB p65 translocation, primary screen, imaging, HUVEC, MLSMR starter and 10KST1 sets (AID 438;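 active = inhibition above 20% together with a positive visual image hit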;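 also: compound added about 3h40 before a 20 min TNFalpha stimulation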;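 as to inhibition: signal is the nuclear over cytoplasmic p65 intensity ratio per well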); conditions: HUVEC TNFa-induced p65 nuclear translocation; cell count: measured here: nuclei count (cytotoxicity indicator), at 2.08 µM; inhibition: at 2 µM, stronger effect = higher value, 0% TNFa-plus-vehicle, 100% no-TNFa wells
[2] = reduction of polyQ htt aggregates in cells – imaging, exon1htt(103Q)mCFP cells, high-content imaging, primary screen (AID 483;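 active = visual image review flags a hit and inhibition of aggregation exceeds 20%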;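 also: compound exposure lasted 3 days before fixation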;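 as to nuclei count: percent of the per-plate median nuclei count of sample wells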); conditions: exon1htt(103Q)mCFP cell line, aggregate imaging, at 2 µM; inhibition of aggregation: stronger effect = higher value; nuclei count: measured here: cell count, toxicity
[3] = endothelial E-selectin expression blockers – imaging, HUVEC, immunofluorescence, MLSMR starter and 10KST1 sets, primary screen (AID 487;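 active = visually confirmed hit in the image check and inhibition above 20%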;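 as to inhibition: signal is fraction of cell area covered by stained E-selectin grains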;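 as to nuclei count: 100% = median nuclei count of all wells on the same plate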); conditions: HUVEC TNFalpha-induced E-selectin immunofluorescence imaging, at 2 µM; inhibition: stronger effect = higher value; nuclei count: measured here: cell number, toxicity
[4] = molecular target: Voltage-gated potassium channel subunit beta-2 (Rattus norvegicus) (UniProt P62483); test: inhibitors of rat Kvbeta2 reductase activity – biochemical, NADPH fluorescence, primary screen (AID 622;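 active = fluorescence slope higher than the sample average by over 3 SD, cut at about -0.22 in these data, passing the limit was not always enough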;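 also: slope of raw intensity against log time taken from 70 to 1610 s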); conditions: recombinant KvBeta, 4-cyanobenzaldehyde reduction, at 10 µM, stronger effect = higher value
Chain of Voltage-gated potassium channel subunit beta-2 (Rattus norvegicus) (P62483 whole entry, looked up): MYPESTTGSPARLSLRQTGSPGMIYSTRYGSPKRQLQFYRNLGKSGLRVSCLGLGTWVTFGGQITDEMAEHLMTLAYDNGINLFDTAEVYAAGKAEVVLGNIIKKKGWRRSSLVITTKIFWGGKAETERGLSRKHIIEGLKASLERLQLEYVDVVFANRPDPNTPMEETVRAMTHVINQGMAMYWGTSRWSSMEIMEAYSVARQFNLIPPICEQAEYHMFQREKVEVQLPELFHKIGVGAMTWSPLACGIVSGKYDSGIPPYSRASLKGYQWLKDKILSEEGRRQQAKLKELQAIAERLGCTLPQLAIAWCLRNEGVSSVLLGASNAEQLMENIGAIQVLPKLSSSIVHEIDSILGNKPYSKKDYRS

[5] = molecular target: Voltage-gated potassium channel subunit beta-2 (Rattus norvegicus) (UniProt P62483); test: enhancers of rat Kvbeta2 NADPH turnover – biochemical, NADPH fluorescence, primary screen (AID 623;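 active = NADPH fluorescence slope more negative than the mean of all samples by about 3 SD, 99.7% confidence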;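 also: fluorescence intensity change per second fitted from 20 to 320 s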); conditions: Recombinant KvBeta, NADPH fluorescence decrease slope, 10 min; at 10 µM; stronger effect = lower value
[6] = molecular target: Alpha-2C adrenergic receptor (Homo sapiens) (UniProt P18825); test: compounds altering alpha2C-coupled GIRK flux – cell-based, HEK293 alpha2C/GIRK1/2, thallium flux, primary screen (AID 624); conditions: thallium flux BTC fluorescence, at 10 µM, actives lie on both sides;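 also: slope of fluorescence ratio to pre-addition baseline per second over 15 to 24 s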
Chain of Alpha-2C adrenergic receptor (Homo sapiens) (P18825 whole entry, looked up): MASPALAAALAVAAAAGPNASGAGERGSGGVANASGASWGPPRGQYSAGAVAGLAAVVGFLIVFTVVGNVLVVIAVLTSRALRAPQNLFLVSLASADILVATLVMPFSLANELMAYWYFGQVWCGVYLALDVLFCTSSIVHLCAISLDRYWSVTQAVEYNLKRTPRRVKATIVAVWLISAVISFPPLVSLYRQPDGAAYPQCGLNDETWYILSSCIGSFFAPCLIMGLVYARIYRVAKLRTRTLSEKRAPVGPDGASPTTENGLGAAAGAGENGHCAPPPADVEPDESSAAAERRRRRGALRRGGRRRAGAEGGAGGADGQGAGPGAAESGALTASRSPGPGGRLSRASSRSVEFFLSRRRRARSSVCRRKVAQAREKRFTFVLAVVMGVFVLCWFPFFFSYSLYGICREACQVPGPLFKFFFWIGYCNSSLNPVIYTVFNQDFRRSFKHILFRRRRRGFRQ

[7] = blockers of RIG-like receptor reporter activation – cell-based, Sendai virus stimulus, luciferase, 10K MLSCN set, TLR/RLR signaling modifier project, primary screen (AID 602276;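 active = inhibition at or above 50% at 10 µM; inactive = inhibition below 50%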;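 also: firefly luciferase from ISG56 promoter only with Renilla not read in this screen; 0% = Sendai virus plus DMSO and 100% = medium plus DMSO without virus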); conditions: HEK293 RL24 IRF3 luciferase reporter, at 10 µM, stronger effect = higher value
[8] = TLR3 IRF3 reporter activation blockers – cell-based, poly I:C stimulus, luciferase, 10K MLSCN set, primary screen (AID 602277;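 active = inhibition of the reporter signal at or above 50%; inactive = inhibition below 50%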); conditions: HEK293-TLR3 RL24 IRF3 luciferase reporter, at 10 µM, stronger effect = higher value

Row | Structure (SMILES) | cell count [1] | inhibition [1] | inhibition of aggregation [2] | nuclei count [2] | inhibition [3] | nuclei count [3] | fluorescence slope [4] | NADPH fluorescence slope [5] | slope [6] | inhibition [7] | inhibition [8]
1 | O=C(Cn1c(=O)sc2ccccc21)NCCOc1ccccc1F | 780 | -12% (inactive) | -3.1% (inactive) | 104% | 36.2% (inactive) | 108% | -0.514 (inactive) | -9e-06 (inactive) | 0.00676 (inactive) | 0.0246% (inactive) | 6.19% (inactive)
2 | CC(C)CCNC(=O)C(C)N(Cc1ccc(F)cc1)C(=O)c1ccc(CN2CCCCC2)o1 (stereo not drawn) | 327 | -11.2% (inactive) | 28.1% (active) | 75.3% | 2.1% (inactive) | 106% | -0.284 (inactive) | -6e-05 (inactive) | 0.00436 (inactive) | 7.35% (inactive) | 14% (inactive)
3 | c1cn2cc(CSC3CCCCC3)nc2s1 | 641 | 11% (inactive) | 12.1% (inactive) | 107% | -53.3% (inactive) | 140% | -0.585 (inactive) | -4.6e-05 (inactive) | 0.00605 (inactive) | -32.1% (inactive) | -53% (inactive)
4 | CCCc1nnc(SCC(=O)N2CCOCC2)n1Cc1ccco1 | 660 | -2.2% (inactive) | -10.6% (inactive) | 96.5% | -0.5% (inactive) | 101% | -0.617 (inactive) | -5.1e-05 (inactive) | 0.0036 (inactive) | 19.5% (inactive) | 22.7% (inactive)
5 | CCCOc1ccccc1C1CC(=O)Nc2cc3c(cc21)OCCO3 (stereo not drawn) | 647 | 4.9% (inactive) | 6.6% (inactive) | 39.3% | 29.7% (inactive) | 97.2% | -0.628 (inactive) | -2e-05 (inactive) | 0.00236 (inactive) | -3.13% (inactive) | 78% (active)
6 | CCOC(=O)C1CCCN(C(=O)c2ccc(CS(=O)(=O)c3ccc(Br)cc3)o2)C1 (stereo not drawn) | 509 | -3% (inactive) | -0.5% (inactive) | 108% | -61.3% (inactive) | 111% | -0.422 (inactive) | -7.7e-05 (inactive) | 0.00523 (inactive) | 4.84% (inactive) | 25.8% (inactive)
7 | COc1ccc(C2c3sc(=O)[nH]c3SC3C4CCC(C4)C23)cc1 (stereo not drawn) | 573 | -7.6% (inactive) | -14% (inactive) | 93.8% | -69.5% (inactive) | 106% | -0.53 (inactive) | 3.9e-05 (inactive) | 0.00413 (inactive) | -5.3% (inactive) | 9.16% (inactive)
8 | O=C(c1ccc(COc2c(F)c(F)c(F)c(F)c2F)o1)N1CCOCC1 | 701 | 2.8% (inactive) | 26.7% (inactive) | 79.8% | -25% (inactive) | 105% | -0.58 (inactive) | -3.8e-05 (inactive) | 0.0055 (inactive) | 10.5% (inactive) | 33.9% (inactive)
9 | Cc1noc(/C=C/N(C)C)c1S(=O)(=O)N1CCc2ccccc21 | 611 | 3.4% (inactive) | 24.9% (inactive) | 89.8% | -60.7% (inactive) | 115% | -0.558 (inactive) | -8.6e-06 (inactive) | 0.00715 (inactive) | -1.69% (inactive) | 55.2% (active)
10 | CCOC(=O)N1CCN(C(=O)c2ccc3nc4ccsc4c(=O)n3c2)CC1 | 542 | 9.1% (inactive) | -30.4% (inactive) | 65.4% | 12.9% (inactive) | 95.5% | -0.324 (inactive) | -1.8e-05 (inactive) | 0.00717 (inactive) | 14.6% (inactive) | 44.2% (inactive)
11 | Cc1ccc(C)c(NS(=O)(=O)c2ccc(NC(=O)c3ccco3)cc2)c1 | 476 | 13.3% (inactive) | 4.7% (inactive) | 111% | -15.1% (inactive) | 109% | -0.335 (inactive) | -3.2e-05 (inactive) | 0.00608 (inactive) | 0.316% (inactive) | 11.1% (inactive)
12 | CCCCN(C)C(=O)c1ccc(CS(=O)(=O)c2ccccc2C)o1 | 315 | -10.4% (inactive) | 10.5% (inactive) | 65.2% | -44.3% (inactive) | 111% | -0.569 (inactive) | -1.2e-05 (inactive) | 0.00658 (inactive) | 7.73% (inactive) | 13.7% (inactive)
13 | O=C(NCC(=O)N1CCC(N2CCCCC2)CC1)C1CCCCC1 | 505 | -12% (inactive) | 19.9% (inactive) | 91.8% | 10.2% (inactive) | 91% | -0.481 (inactive) | -0.000128 (inactive) | 0.00598 (inactive) | -3.39% (inactive) | 1.58% (inactive)
14 | CCc1ccccc1OCCCCN1CCCC1 | 454 | -4.1% (inactive) | 10.6% (inactive) | 89.5% | -88.7% (inactive) | 75.1% | -0.518 (inactive) | -4.4e-05 (inactive) | 0.00548 (inactive) | -4.55% (inactive) | -12.9% (inactive)
15 | N#CC1=C(N)OC(c2ccccc2)=C(C#N)C1c1ccc2c(c1)OCO2 (stereo not drawn) | 609 | -19.6% (inactive) | 6% (inactive) | 112% | 29.2% (inactive) | 96.1% | -0.482 (inactive) | -9.1e-05 (inactive) | 0.00651 (inactive) | -16.2% (inactive) | 10.8% (inactive)
16 | CC1Cc2nc(SCC(=O)Nc3ccc(F)cc3F)n(C)c(=O)c2S1 (stereo not drawn) | 366 | -0.6% (inactive) | -7.8% (inactive) | 104% | 0.8% (inactive) | 113% | -0.587 (inactive) | -3.7e-05 (inactive) | 0.00486 (inactive) | 15.3% (inactive) | 11.8% (inactive)
17 | CC1CCCCN1C(=O)Cn1nnc(-c2cccnc2)n1 (stereo not drawn) | 493 | 8% (inactive) | -12% (inactive) | 93.1% | -23.4% (inactive) | 95.3% | -0.485 (inactive) | -4.8e-05 (inactive) | 0.00445 (inactive) | 9.95% (inactive) | 16.3% (inactive)
18 | Cc1c(NC2=NC3(CCCCC3)Cc3ccccc32)c(=O)n(-c2ccccc2)n1C | 716 | -5.3% (inactive) | 6.1% (inactive) | 101% | 59.1% (active) | 72.3% | -0.354 (inactive) | -6.6e-05 (inactive) | 0.00622 (inactive) | 13.1% (inactive) | 21.6% (inactive)
19 | Cn1c(=O)c2c(nc3sccn32)n(C)c1=O | 463 | 12.5% (inactive) | 5.1% (inactive) | 100% | 29.8% (inactive) | 108% | -0.455 (inactive) | 7.5e-05 (inactive) | 0.00599 (inactive) | 9.58% (inactive) | 23.1% (inactive)
20 | C=CCOc1nc2c(c(=O)n(C)c(=O)n2C)n1C | 339 | 1% (inactive) | -1.3% (inactive) | 113% | 0.3% (inactive) | 119% | -0.444 (inactive) | -4.9e-05 (inactive) | 0.00278 (inactive) | 6.05% (inactive) | 34.1% (inactive)
21 | O=C(Nc1ncc2c(n1)CC(c1ccccc1)CC2=O)c1ccco1 (stereo not drawn) | 572 | -8.6% (inactive) | -5.3% (inactive) | 99.5% | -3.8% (inactive) | 86% | -0.534 (inactive) | -5.7e-06 (inactive) | 0.00546 (inactive) | 9.1% (inactive) | 9.67% (inactive)
22 | CC(C)(C)n1nnnc1CN1CCN(C2CCCC2)CC1 | 798 | -8.1% (inactive) | 9.7% (inactive) | 136% | -52.3% (inactive) | 107% | -0.472 (inactive) | -4.3e-05 (inactive) | 0.00587 (inactive) | -0.428% (inactive) | 21.3% (inactive)
23 | N#CC1=C(N)SC(N)=C(C#N)C1c1ccc(C(F)(F)F)cc1 | 520 | -1.5% (inactive) | -11.9% (inactive) | 114% | -69.1% (inactive) | 187% | -0.472 (inactive) | 2.9e-05 (inactive) | 0.00688 (inactive) | -1.4% (inactive) | -49.4% (inactive)
24 | C=CCN1C(=O)CS/C1=C(\C#N)S(=O)(=O)c1ccc(C)cc1 | 585 | 13.3% (inactive) | -5.1% (inactive) | 108% | -75.5% (inactive) | 104% | -0.481 (inactive) | -4.8e-05 (inactive) | 0.00449 (inactive) | 20% (inactive) | 28.5% (inactive)
25 | COc1cccc(-c2nnc(NC(=O)Cc3cccs3)s2)c1 | 710 | -5% (inactive) | 22% (inactive) | 79.8% | 1.2% (inactive) | 92% | -0.452 (inactive) | -3e-05 (inactive) | 0.00526 (inactive) | 2.67% (inactive) | -7.11% (inactive)
26 | FC(F)(F)c1cc(-c2ccco2)nc(NCc2ccco2)n1 | 589 | 14.6% (inactive) | 28.3% (inactive) | 95.5% | -24.3% (inactive) | 94.8% | -0.194 (inactive) | -3e-05 (inactive) | 0.00472 (inactive) | 14.2% (inactive) | 13.8% (inactive)
27 | Cc1nn(-c2ccc(F)cc2)c2sc(C(=O)N3CCCCCC3)cc12 | 465 | 2% (inactive) | 1.2% (inactive) | 83.1% | -38.9% (inactive) | 113% | -0.199 (inactive) | -3.1e-05 (inactive) | 0.00645 (inactive) | -4.92% (inactive) | -14.2% (inactive)
28 | Cc1nc(N)c(C#N)c(-c2cccnc2)c1C | 494 | -14.5% (inactive) | 30.9% (inactive) | 85% | -16.2% (inactive) | 88.9% | -0.411 (inactive) | 1.8e-05 (inactive) | 0.00561 (inactive) | 4.72% (inactive) | -5.6% (inactive)
